Inconclusive results are not listed. A call without a number means that no potency is given here. Activity calls are given as the source filed them. Calls follow the shape of the dose curve; as a rule, active = well fitted curve in the direction sought with a large enough effect; inconclusive = small, poorly fitted or top-dose-only effect, or another doubt; inactive = no such curve, though single readings can be large; an effect the other way counts as inactive or inconclusive.

In one test the target is Aldehyde dehydrogenase, mitochondrial (Homo sapiens) (UniProt P05091). The experiment in a line: qHTS for Inhibitors of the Aldehyde Dehydrogenase Family (ALDH2) Primary screen (AID 2061308). Also: nearly all actives have a fitted effect of over 55% in size. As to conditions: ALDH2 enzyme inhibition qHTS, 1536-well; series mostly up to 56 µM. A general note: In qHTS, concentration-response curves come from the screen itself.
Take `OC1C=C2C3CN(Cc4cc5c(cc43)OCO5)C2CC1O` (stereo not given): the Potency entry was “inactive”.
The same measure, in the same setting: under `Cc1nc(CNc2ncnc3ccc(-c4ccc(CO)o4)cc23)cs1` stands “inactive”; under `CC(C)(C)c1cc(O)c(CN)c(C(C)(C)C)c1`, “inactive”; under `COc1ccc(NS(=O)(=O)c2ccc(C)cc2)cc1C(=O)Nc1nc(-c2ccccc2)cs1`, “inactive”.
The same measure, in the same setting: under `CC(=O)Nc1cccc([S+](=O)([O-])N2CCCN([S+](=O)([O-])c3cccc(NC(C)=O)c3)CC2)c1` stands “inactive”; under `Cn1c(=O)c2c(nc(CN3CCN(C(=O)C4CC4)CC3)n2Cc2cccc(F)c2)n(C)c1=O`, “inactive”; under `Cc1ccc(-c2ccc(CNc3nc(-c4ccccc4C(C)C)nc4ccccc34)cc2)cn1`, “inactive”.
Still for that read-out and setting: under `Cc1ccc(S(=O)(=O)Nc2cnccc2C(=O)Nc2nc(-c3ccccc3Cl)cs2)cc1` stands “inactive”.
As to `CCOc1ccc(CNc2ccc(-c3nc4ccccc4[nH]3)cc2)cc1`, the Potency entry is “inactive”.
On the same count and under the same terms, for `COc1cccc(CNc2ccc(S(=O)(=O)Nc3nccs3)cc2)c1O` the value was “inactive”.
Still for that read-out and setting: for `COc1ccc(-c2csc(NC(=O)c3ccccc3NS(=O)(=O)c3ccc(C)cc3)n2)cc1` the value was “inactive”.
On the same count and under the same terms, under `COC1C=C([C@@H]2CC=C3[C@@]4(C)C(CC[C@]32C)[C@@]2(C)C=CC(=O)C(C)(C)C2C[C@H]4OC(C)=O)C(=O)O1` (stereo not given in full) stands “inactive”; under `O=C(Cc1ccccc1)Nc1sc2c(c1C(=O)Nc1cccc(Cl)c1)CCCC2`, “inactive”.
Take `O=C(N1CCc2cc([S+](=O)([O-])N3CCN([S+](=O)([O-])c4c(F)cccc4F)CC3)ccc2C1)C(F)(F)F`: the Potency result is “inactive”.
The same measure, in the same setting: under `N#Cc1ccc(Nc2ncc(-c3cccc4ccccc34)o2)cc1` stands “inactive”.
`O=C(Nc1ccc(Br)cc1)Nc1nnc(-c2ccncc2)s1`: the Potency result is “inactive”.
The same measure, in the same setting: under `CCNC(=O)c1ccc(-c2ccc3ncnc(N4CCOCC4)c3c2)o1` stands “inactive”; under `O=C(c1ccccc1)N(C(=O)c1ccccc1)c1ncnc2c1C(c1ccccc1)c1c(ccc3ccccc13)O2` (stereo not given), “inactive”.
On the same count and under the same terms, for `Cc1sc(NC(=O)Cc2ccc3c(c2)OCO3)nc1-c1ccc2c(c1)CCN2C(=O)c1ccccc1Cl` the value was “inactive”; for `CO[C@H]1C[C@@H]2CC[C@@H](C)[C@@](O)(O2)C(=O)C(=O)N2CCCC[C@H]2C(=O)O[C@H]([C@@H](C)C[C@@H]2CC[C@@H](O)[C@H](OC)C2)CC(=O)[C@H](C)/C=C(\C)[C@@H](O)[C@@H](OC)C(=O)[C@H](C)C[C@H](C)/C=C/C=C/C=C/1C`, “inactive”.
Consider `O=C([C@H](Cc1ccc(O[S+](=O)([O-])c2cccc3cccnc23)cc1)N[S+](=O)([O-])c1cccnc1)N1CCN(c2ccccc2)CC1`, for which the Potency result was “inactive”.
Still for that read-out and setting: for `Cc1cccc(CNc2ccc(S(=O)(=O)Nc3nccs3)cc2)c1O` the value was “inactive”.
Same read-out and setting: for `C#CCOc1ccc(C(C)=O)cc1-c1nnc2n1N=C(c1ccc(OC)c(OC)c1)CS2` the value was “inactive”; for `Cc1cc(C)nc(NC(=S)N2CCN(c3cccc(Cl)c3Cl)CC2)c1`, “inactive”; for `COc1ccc(C2Nc3ccccc3C(=O)N2CCCN(C)C)cc1COc1c(C)cc(NC(C)=O)cc1C` (stereo not given), “inactive”.
Consider `N#Cc1cc(NC(=O)Nc2cccc(-c3ccncc3)n2)ccc1Cl`, for which the Potency result was “inactive”.
The same measure, in the same setting: for `Cc1cc(NS(=O)(=O)c2cc3c(cc2F)NC(=O)CC3)ccc1Cl` the value was “inactive”; for `O=C(Cc1nnc(-c2nc3ccccc3[nH]2)o1)Nc1cc(C(F)(F)F)ccc1Cl`, “inactive”; for `O=C(Nc1ccc(Br)c(Br)c1)Nc1nnc(-c2cccnc2)s1`, “inactive”.
Still for that read-out and setting: for `O=S(=O)(c1ccccc1)N1CCN(S(=O)(=O)c2ccc3c(c2)OCCO3)CC1` the value was “inactive”; for `Cc1cccc(CNc2ncnc3ccc(-c4cccc(Cl)c4)cc23)c1`, “inactive”; for `Cc1cc(NC(=O)c2ccc(C)c(Nc3nccc(-c4cccnc4)n3)c2)cc(-n2cnc(C)c2)c1`, “inactive”.
For `COc1ccc(-c2nc(Nc3ccc(F)c(F)c3)c3ccccc3n2)cc1`, the Potency result is “inactive”.
`O=c1c2ccccc2nc2sc(Nc3cccc4ccccc34)nn12`: the Potency entry was “inactive”.
The same measure, in the same setting: for `O=C(Nc1ccc(C(=O)Nc2nccs2)cc1)c1ccc2ccccc2c1` the value was “inactive”; for `O=C(Nc1ccccc1)Nc1ccccc1`, “inactive”.
On the same count and under the same terms, under `COc1ccc(-c2csc(N3CCC(C(N)=O)CC3)n2)cc1OC` stands “inactive”.
Consider `Cc1ccccc1-c1csc2ncnc(Sc3nnnn3C)c12`, for which the Potency entry is “inactive”.
For `C=CCNc1oc(-c2ccc(-c3ccccc3)cc2)nc1C#N`, the Potency result is “inactive”.
The same measure, in the same setting: under `Cc1ccc(NC(=O)CSc2nnc(-c3cccc([S+](=O)([O-])N4CCCC4)c3)n2-c2ccccc2)cc1` stands “inactive”.

The next test addresses Retinaldehyde dehydrogenase 3 (Homo sapiens) (UniProt P47895). The experiment in a line: qHTS for Inhibitors of the Aldehyde Dehydrogenase Family (ALDH1A3) Primary screen (AID 2061315). As to conditions: ALDH inhibition qHTS; series mostly up to 56 µM.
On to `OC1C=C2C3CN(Cc4cc5c(cc43)OCO5)C2CC1O` (stereo not given), for which the Potency entry was “inactive”.
Same read-out and setting: for `Cc1nc(CNc2ncnc3ccc(-c4ccc(CO)o4)cc23)cs1` the value was “inactive”.
The same measure, in the same setting: under `CC(C)(C)c1cc(O)c(CN)c(C(C)(C)C)c1` stands “inactive”; under `COc1ccc(NS(=O)(=O)c2ccc(C)cc2)cc1C(=O)Nc1nc(-c2ccccc2)cs1`, “inactive”; under `CC(=O)Nc1cccc([S+](=O)([O-])N2CCCN([S+](=O)([O-])c3cccc(NC(C)=O)c3)CC2)c1`, “inactive”.
Same read-out and setting: for `Cn1c(=O)c2c(nc(CN3CCN(C(=O)C4CC4)CC3)n2Cc2cccc(F)c2)n(C)c1=O` the value was “inactive”.
In the case of `Cc1ccc(-c2ccc(CNc3nc(-c4ccccc4C(C)C)nc4ccccc34)cc2)cn1`, the Potency entry was “inactive”.
The same measure, in the same setting: for `Cc1ccc(S(=O)(=O)Nc2cnccc2C(=O)Nc2nc(-c3ccccc3Cl)cs2)cc1` the value was “inactive”.
`CCOc1ccc(CNc2ccc(-c3nc4ccccc4[nH]3)cc2)cc1`: the Potency result was “inactive”.
Same read-out and setting: under `COc1cccc(CNc2ccc(S(=O)(=O)Nc3nccs3)cc2)c1O` stands “inactive”.
On the same count and under the same terms, under `COc1ccc(-c2csc(NC(=O)c3ccccc3NS(=O)(=O)c3ccc(C)cc3)n2)cc1` stands “inactive”; under `COC1C=C([C@@H]2CC=C3[C@@]4(C)C(CC[C@]32C)[C@@]2(C)C=CC(=O)C(C)(C)C2C[C@H]4OC(C)=O)C(=O)O1` (stereo not given in full), “inactive”.
The same measure, in the same setting: for `O=C(Cc1ccccc1)Nc1sc2c(c1C(=O)Nc1cccc(Cl)c1)CCCC2` the value was “inactive”; for `O=C(N1CCc2cc([S+](=O)([O-])N3CCN([S+](=O)([O-])c4c(F)cccc4F)CC3)ccc2C1)C(F)(F)F`, “inactive”; for `N#Cc1ccc(Nc2ncc(-c3cccc4ccccc34)o2)cc1`, “inactive”.
Turning to `O=C(Nc1ccc(Br)cc1)Nc1nnc(-c2ccncc2)s1`, the Potency result is “inactive”.
Same read-out and setting: under `CCNC(=O)c1ccc(-c2ccc3ncnc(N4CCOCC4)c3c2)o1` stands “inactive”; under `O=C(c1ccccc1)N(C(=O)c1ccccc1)c1ncnc2c1C(c1ccccc1)c1c(ccc3ccccc13)O2` (stereo not given), “inactive”.
The same measure, in the same setting: for `Cc1sc(NC(=O)Cc2ccc3c(c2)OCO3)nc1-c1ccc2c(c1)CCN2C(=O)c1ccccc1Cl` the value was “inactive”; for `CO[C@H]1C[C@@H]2CC[C@@H](C)[C@@](O)(O2)C(=O)C(=O)N2CCCC[C@H]2C(=O)O[C@H]([C@@H](C)C[C@@H]2CC[C@@H](O)[C@H](OC)C2)CC(=O)[C@H](C)/C=C(\C)[C@@H](O)[C@@H](OC)C(=O)[C@H](C)C[C@H](C)/C=C/C=C/C=C/1C`, “inactive”; for `O=C([C@H](Cc1ccc(O[S+](=O)([O-])c2cccc3cccnc23)cc1)N[S+](=O)([O-])c1cccnc1)N1CCN(c2ccccc2)CC1`, “inactive”.
In the case of `Cc1cccc(CNc2ccc(S(=O)(=O)Nc3nccs3)cc2)c1O`, the Potency result is “inactive”.
Still for that read-out and setting: under `C#CCOc1ccc(C(C)=O)cc1-c1nnc2n1N=C(c1ccc(OC)c(OC)c1)CS2` stands “inactive”.
Consider `Cc1cc(C)nc(NC(=S)N2CCN(c3cccc(Cl)c3Cl)CC2)c1`, for which the Potency result is “inactive”.
Still for that read-out and setting: for `COc1ccc(C2Nc3ccccc3C(=O)N2CCCN(C)C)cc1COc1c(C)cc(NC(C)=O)cc1C` (stereo not given) the value was “inactive”.
The same measure, in the same setting: under `N#Cc1cc(NC(=O)Nc2cccc(-c3ccncc3)n2)ccc1Cl` stands “inactive”; under `Cc1cc(NS(=O)(=O)c2cc3c(cc2F)NC(=O)CC3)ccc1Cl`, “inactive”.
On the same count and under the same terms, under `O=C(Cc1nnc(-c2nc3ccccc3[nH]2)o1)Nc1cc(C(F)(F)F)ccc1Cl` stands “inactive”; under `O=C(Nc1ccc(Br)c(Br)c1)Nc1nnc(-c2cccnc2)s1`, “inactive”; under `O=S(=O)(c1ccccc1)N1CCN(S(=O)(=O)c2ccc3c(c2)OCCO3)CC1`, “inactive”.
Take `Cc1cccc(CNc2ncnc3ccc(-c4cccc(Cl)c4)cc23)c1`: the Potency result was “inactive”.
Same read-out and setting: for `Cc1cc(NC(=O)c2ccc(C)c(Nc3nccc(-c4cccnc4)n3)c2)cc(-n2cnc(C)c2)c1` the value was “inactive”; for `COc1ccc(-c2nc(Nc3ccc(F)c(F)c3)c3ccccc3n2)cc1`, “inactive”.
For the molecule `O=c1c2ccccc2nc2sc(Nc3cccc4ccccc34)nn12`, the Potency result was “inactive”.
Same read-out and setting: for `O=C(Nc1ccc(C(=O)Nc2nccs2)cc1)c1ccc2ccccc2c1` the value was “inactive”; for `O=C(Nc1ccccc1)Nc1ccccc1`, “inactive”; for `COc1ccc(-c2csc(N3CCC(C(N)=O)CC3)n2)cc1OC`, “inactive”.
Take `Cc1ccccc1-c1csc2ncnc(Sc3nnnn3C)c12`: the Potency result was “inactive”.
As to `C=CCNc1oc(-c2ccc(-c3ccccc3)cc2)nc1C#N`, the Potency entry was “inactive”.
On the same count and under the same terms, under `Cc1ccc(NC(=O)CSc2nnc(-c3cccc([S+](=O)([O-])N4CCCC4)c3)n2-c2ccccc2)cc1` stands “inactive”.

(Values after PubChem BioAssay (NCATS).)
